Compound activity as filed in PubChem BioAssay.
Sampled rows, rich in hits. Any-hit rate of the full collection: about 2.3%.
Tau ThT inhib: blocks human tau fibril formation measured by thioflavin T. P10636. recombinant tau K18 P301L, heparin-induced fibrillization, ThT fluorescence. Potency, µM (series often up to 57.4 µM), for inactives: top-dose activity, negative = inhibition, most hits filed as inhibitors. actives 2.1% (n = 270,000); also: potency is read from the fitted curve at half-maximal effect; nearly all actives have a fitted effect of over 55% in size
Target sequence (P10636 561-689 P618L limits assumed): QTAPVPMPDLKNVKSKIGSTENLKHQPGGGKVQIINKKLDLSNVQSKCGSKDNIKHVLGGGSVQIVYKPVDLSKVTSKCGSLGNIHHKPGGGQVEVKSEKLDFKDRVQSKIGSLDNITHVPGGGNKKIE
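Recombinant human tau K18 fragment […] carrying P301L, 15 uM unlabeled plus 0.24 uM Alexa 594-labeled, was fibrillized with 20 uM heparin in 100 mM sodium acetate pH 7 for 6 hr at 37 C; 30 uM ThT fluorescence read after 1 hr.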
Tau FP inhib: tau fibrillization inhibition (FP); K18 P301L tau heparin fibrillization, Alexa594 FP, 6 h; Potency, µM (top dose mostly 57.7 µM), for the others: at the top dose activity, negative = inhibition, most hits filed as inhibitors; actives 0.39% (n = 280,000); AID 1468; also: potency is read from the fitted curve at half-maximal effect; nearly all actives have a fitted effect of over 55% in size
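Recombinant K18 P301L […], labeled with Alexa 594 at 0.24 uM over 15 uM unlabeled; heparin inducer 20 uM final; 37 C, 6 hr; FP endpoint.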
USP1 inh: inhibitors of human USP1/UAF1 deubiquitinase; O94782; recombinant USP1/UAF1, Ub-Rhodamine cleavage fluorescence; Potency, µM (doses to about 57.1 µM), inactives show at the highest dose activity change, negative = inhibition, usual class: inhibitors; actives 0.23% (n = 390,000); AID 743255; also: potency is read from the fitted curve at half-maximal effect; nearly all actives have a fitted effect of over 60% in size
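High-throughput fluorogenic screen: 1nM USP1/UAF1 complex, Ub-Rho substrate 150nM final, 50mM HEPES pH 7.8 with 0.5mM EDTA, 0.1 mg/ml BSA, 1mM TCEP and 0.01% Tween-20.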
FBPA coupling cs: counter-screen for Giardia aldolase inhibitors: coupling enzyme system. coupling enzyme system counterscreen, AmpLite Red fluorescence. AID 2472. activity change, negative = inhibition, % at 58.2 µM, hits read low. actives 0.67% (n = 290,000); in the data active = activity change below about -30%
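Coupling enzymes only (glyceraldehyde-3-phosphate) + compound, at 57.5 uM final, 10 min RT; add substrate/coupling/AmpLite Red mix, 20 min RT; fluorescence ex 525/em 598 nm. Actives flag coupling-system interference.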
Tau fluor cs: counter-screen for tau fibril formation inhibitors | AID 1463 | Potency, µM (highest dose often 57.7 µM), for the others: at the highest dose activity change, negative = decrease | actives 0.93% (n = 280,000) | tau K18 P301L Alexa594 fluorescence, heparin fibrillization; also: potency is read from the fitted curve at half-maximal effect; nearly all actives have a fitted effect of over 55% in size
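Human tau K18 P301L (15 uM unlabeled, 0.24 uM Alexa 594-labeled) in 100 mM sodium acetate pH 7 with 20 uM heparin, 6 hr at 37 C. ThT 30 uM added, 1 hr ambient; Alexa 594 FP and total fluorescence read at 555/632 nm.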
Numbers without * were called inactive; ? = inconclusive; · = no result given; [ ] = remark or other dose. Unless noted, calls follow the shape of the dose curve; as a rule, active = well fitted curve in the direction sought with a large enough effect; inconclusive = small, poorly fitted or top-dose-only effect, or another doubt; inactive = no such curve, though single readings can be large; an effect the other way counts as inactive or inconclusive. % is scaled to controls: 0 for no effect and ±100 for the full control effect.

SMILES | Tau ThT inhib | Tau FP inhib | USP1 inh | FBPA coupling cs | Tau fluor cs
CO[C@H]1COC(=O)[C@H](C)NC(=O)[C@@H](C)COC(=O)[C@H]2CCCN2C(=O)C/C=C\[C@H]1C | -12.7%[11.5 µM] | 1.4%[11.6 µM] | · | 1.0 | -12.4%[11.6 µM]
Cc1ccc(S(=O)(=O)c2nc(Nc3nccs3)sc2Cl)cc1 | ? | 2.3% | -6.8% | -2.8 | 15.8µM*[quencher]
O=C(Nc1cccc(-c2csc(Nc3ccc(Cl)cc3)n2)c1)c1cc([N+](=O)[O-])cc(C(F)(F)F)c1 | ? | 4.6% | -25.6% | -2.7 | 7.08µM*[quencher]
COc1ccc(/C=C2\CCCC(C(=O)C(F)(F)F)=C2O)cc1OC | 15.8µM* | ? | · | 3.6 | -16.7%
CC(C)(C)CN1CCNC(=O)C1CC(=O)N1CCC(C(=O)N2CCOCC2)CC1 (configuration not stated) | -5.0% | 2.1% | -16.4% | -10.1 | 8.4%
COc1cc(C(=O)O/N=C2\C=CC(=O)C(C)=C2)cc(OC)c1OC | ? | -17.3% | -29.6% | -81.9* | ?
O=C1C(Cl)=C(N2CCCCC2)C(=O)C(Cl)=C1c1cnc(N2CCCCC2)s1 | 15.8µM* | 22.4µM* | -20.9% | -46.3* | ?
Cc1cnc(NC(=O)c2ccc(F)c(S(=O)(=O)N3CCOCC3)c2)s1 | · | · | -13.0% | · | ·
COc1ccc(NS(=O)(=O)c2cccc(C(=O)N/N=C(\C)c3ccc(-n4ccnc4)cc3)c2)cc1 | -5.3% | -7.5% | ? | -46.0* | -7.4%
O=C(O)c1ccccc1N/N=C/c1c(Sc2nnnn2-c2ccccc2)nc2ccccn2c1=O | 7.94µM* | -8.1% | 71.1% | 5.2 | ?
CC(C)C[C@H](NC(=O)c1[nH]cnc1C(=O)Nc1ccc(CNC(=O)OC(C)(C)C)cc1)C(=O)OCc1ccccc1 | 11.7% | 10µM* | -15.6% | -8.8 | ?
S=c1nc(-c2csc3c2CCCC3)[nH][nH]1 | -16.2% | 4.8% | ? | 7.5 | -8.7%
Cc1cc2c(cc1NS(=O)(=O)c1cccc(C#N)c1)n(C)c(=O)c(=O)n2C | -8.9% | -2.6% | -18.7% | · | -2.1%
O=C(NN=c1c(=O)c2ccccc2c1=O)c1ccccc1 | 5.62µM* | ? | 31.6µM* | -42.7* | -25.1%
CCCCNC1=CC(=O)C(NCCCC)=CC1=O | · | · | -14.1% | · | ·
COCCn1c(N)c(C(=O)OCc2ccccc2)c2nc3ccccc3nc21 | -14.7% | -0.7% | -21.6% | -36.7* | ?
Cn1c(=O)n(CCCc2ccccc2)c(=O)c2c1nc1n2CCN1c1ccccc1 | -8.8% | 1.1% | -23.0% | · | -4.2%
O=C(NCCCN1CCCC1=O)c1ccccc1OCc1ccc(Cl)cc1Cl | · | · | 5.9% | · | ·
COc1ccc2cc(S(=O)(=O)c3ccccc3F)c(=O)oc2c1 | -4.3% | -15.9% | -14.5% | · | -17.9%
N#CC(=C(O)COC(=O)CCCNC(=O)c1ccc(Cl)cc1)c1nc2ccccc2[nH]1 | · | · | -5.2% | · | ·
COc1ccc(Nc2nc(-c3ccccc3)nc3ccccc23)cc1S(=O)(=O)N1CCOCC1 | · | 25.1µM* | -23.3% | -4.5 | 12.6µM*[quencher]
COc1ccc(S(=O)(=O)Nc2cc(Sc3ncn[nH]3)c(O)c3ccccc23)cc1 | 7.08µM* | 15.8µM* | · | -57.8* | ?
O=C(NN1C(=O)/C(=C\c2ccc(O)c([N+](=O)[O-])c2)SC1=S)c1ccccc1Cl | 3.16µM* | 14.3% | -17.7% | 7.7 | ?
COC(=O)[C@H](Cc1ccccc1)NS(=O)(=O)c1ccc(F)cc1Br | · | · | -21.9% | · | ·
Cc1ccc(N=Cc2ccccc2O)cc1Cl | · | · | -10.9% | · | ·
SMILES | Tau ThT inhib | Tau FP inhib | USP1 inh | FBPA coupling cs | Tau fluor cs
CN(C)CCNc1ccc2nnn3c4ccc(O)cc4c(=O)c1c23 | · | · | -9.4% | · | ·
Oc1ccc(-c2nc3c4c(ncn3n2)-c2ccccc2CC42CCCC2)cc1 | 4.9% | 22.4µM* | -3.8% | -4.4 | ?
Cc1ccc(NC2=C(NCCO)C(=O)c3ccccc3C2=O)cc1 | 22.4µM* | ? | 14.1µM* | -48.1* | ?
COc1ccc(S(=O)(=O)N2CCN(c3nc(-c4cccnc4)nc4ccccc34)CC2)cc1 | · | · | -15.8% | · | ·
O=c1c2ccccc2sn1-c1ccccc1 | 11.2µM* | ? | -17.5% | 5.2 | -29.6%
CCCC(C)C(=O)Nc1nc(C)c(-c2csc(Nc3ccccc3OC)n2)s1 (configuration not stated) | ? | ? | -21.4% | -3.0 | ?
COCc1cc(C)nc2sc3c(c12)NC(c1ccccc1C(=O)O)N(c1ccc(OC)cc1)C3=O (configuration not stated) | -3.6% | 3.4% | -10.1% | · | 7.1%
CC(=O)N1c2ccc(S(=O)(=O)NCC3CCC(C(=O)Nc4cccc(C)c4)CC3)cc2CC1C (configuration not stated) | -2.1% | 1.5% | -8.9% | · | -6.7%
Cc1ccc(CNc2nc(-c3cccs3)nc3ccccc23)cc1 | -13.8% | 39.8µM* | ? | -1.7 | ?
O=c1c(=Nc2ccccc2O)c(=O)c2ccccc12 | 10µM* | ? | ? | -15.0 | -13.2%
O=C1C(=O)c2c(ccc3ccccc23)-c2ccccc21 | · | · | 3.98µM* | · | ·
CN(C)c1ccc(C(=S)N2CCN(c3ccc([N+](=O)[O-])cc3)CC2)cc1 | -7.2% | 3.2% | -10.8% | -30.0* | -8.8%
Cc1cc(C)cc(NC(=O)Nc2ccc(-n3ccc(C(F)(F)F)n3)cc2)c1 | 3.1% | 17.8µM* | -28.1% | -3.5 | ?
CCCCCOc1ccc(/C=C/C(=O)Nc2sc(C)c(C)c2C(=O)OCC)cc1OC | 28.2µM* | ? | -3.0% | · | -23.4%
CCOC(=O)c1cccc(NC(=O)Cc2ccc(NC(=O)N3CCCCc4ccccc43)cc2)c1 | 9.9% | -10.1% | -24.1% | · | -14.1%
COC1=CC(=O)C(C(=O)c2ccccc2)=CC1=O | 3.16µM* | 10µM* | · | -67.0* | 6.31µM*[quencher]
COc1ccc(/C=C/C(=O)c2cc3c(cc2N)OCO3)cc1 | 2.82µM* | -1.9% | -26.8% | -0.9 | 15.8µM*[quencher]
C/C(CCN1CCCc2nc(C)c(C)cc21)=N\O[C@@H](C)c1cn([C@H](CO)Cc2ccccc2)nn1 | -3.7%[11.5 µM] | 6.9%[11.6 µM] | · | 1.3 | 0.6%[11.6 µM]
Cc1nn(-c2ccccc2)c(N)c1N=Nc1ccc2ccccc2c1 | 5.01µM* | 1.1% | -23.4% | -1.9 | 15.8µM*[quencher]
N#CC1=C2SCN(Cc3ccccc3)CN2C(=O)CC1c1ccccc1F (configuration not stated) | ? | ? | -8.5% | -12.0 | -16.3%
CC(=O)/C(N=Nc1ccc(C(=O)O)cc1)=C(\C)O | -11.8% | -6.8% | -5.7% | -1.1 | -11.2%
CC1CCCCC12NC(=O)N(CC(=O)Nc1ccc(N3CCCCC3)cc1)C2=O (configuration not stated) | · | · | -17.8% | · | ·
C[C@@H]1CCCCO[C@@H](CN(C)C(=O)c2ccccc2)[C@@H](C)CN([C@H](C)CO)C(=O)c2cc(N(C)C)ccc2O1 | · | · | -9.0% | · | ·
